The target of assay [1] is Bile acid receptor (Homo sapiens) (UniProt Q96RI1). In words: ATG_IR1_CIS: Attagene CIS-FACTORIAL HepG2 Assay for human Nuclear Receptor Subfamily 1 Group H Member 4 (NR1H4), IR1 submotif (AID 2282946). Particulars: IR1 reporter transcription, actives raise or lower the signal. A digest of the protocol:
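Readout: reporter transcript levels by RT-PCR with fluorescent capillary electrophoresis, from HepG2 cells transiently transfected with multiplexed cis-regulated reporters and dosed 24 h. Gain- or loss-of-signal fitted versus DMSO negative control.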

The nature of assay [2]: ATG_GRE_CIS: Attagene CIS-FACTORIAL HepG2 Assay for human Glucocorticoid Response Elements (GRE) (AID 2282947). The following applies: HepG2 GRE cis-reporter, Attagene multiplex mRNA; actives raise or lower the signal. A digest of the protocol:
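Cells (HepG2) bearing transfected cis-promoter reporter transcription units were treated with chemical for 24 hours. Reporter mRNA was measured via RT-PCR with capillary electrophoresis, and activity was fitted in both directions relative to DMSO.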

Assay [3] can be described thus: ATG_ISRE_CIS: Attagene CIS-FACTORIAL HepG2 Assay for human Interferon Regulatory Factor 1 (IRF1) binding to an Interferon-Stimulated Response Element (ISRE) (AID 2282948). Particulars: HepG2 ISRE cis-reporter (Attagene), mRNA transcription readout; actives raise or lower the signal. A digest of the protocol:
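Multiplexed mRNA reporter readout in human liver HepG2 cells: cis-element-driven reporters transfected, compound added for 24 h, transcripts amplified, fluorescently labelled and sized by capillary electrophoresis; curve fitting bidirectional against DMSO.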

Assay [4] can be described thus: ATG_M_32_CIS: Attagene CIS-FACTORIAL HepG2 Assay for M32 Transcription Factor (Internal Marker) (AID 2282949).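 Also: background control marker of the multiplexed CIS panel rather than a real target.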 The following applies: HepG2 Attagene cis-factorial M32 reporter, mRNA; actives raise or lower the signal. A digest of the protocol: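 HepG2 human liver cells transiently transfected with cis-promoter-driven multiple reporter transcription units, dosed 24 h. Reporter mRNA quantified by RT-PCR, FAM-labelled primer extension, HpaI digest and capillary electrophoresis; bidirectional fit versus DMSO baseline.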

Assay [5] is described as follows: ATG_M_06_CIS: Attagene CIS-FACTORIAL HepG2 Assay for M06 Transcription Factor (Internal Marker) (AID 2282950). The following applies: HepG2 Attagene CIS-FACTORIAL M06 internal marker reporter; actives raise or lower the signal. A digest of the protocol:
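Fluorescence-labelled RT-PCR products from cis-promoter reporter units, cut with HpaI and resolved by capillary electrophoresis, give the signal. Cells are human HepG2, dosed for 24 h. Serves as background control, fitted relative to DMSO.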

The target of assay [6] is Hypoxia-inducible factor 1-alpha (Homo sapiens) (UniProt Q16665). In words: ATG_HIF1a_CIS: Attagene CIS-FACTORIAL HepG2 Assay for human Hypoxia Inducible Factor 1 (HIF1A) (AID 2282951). Particulars: HepG2 Attagene cis-factorial HIF1a reporter transcription; actives raise or lower the signal. A digest of the protocol: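 Measures endogenous transcription-factor activity through cis-regulated reporter mRNA in HepG2. Cells dosed 24 h; transcripts quantified by RT-PCR with 6-FAM-labelled products separated by capillary electrophoresis; DMSO serves as negative control.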
Sequence of Hypoxia-inducible factor 1-alpha (Homo sapiens) (Q16665 whole entry, looked up): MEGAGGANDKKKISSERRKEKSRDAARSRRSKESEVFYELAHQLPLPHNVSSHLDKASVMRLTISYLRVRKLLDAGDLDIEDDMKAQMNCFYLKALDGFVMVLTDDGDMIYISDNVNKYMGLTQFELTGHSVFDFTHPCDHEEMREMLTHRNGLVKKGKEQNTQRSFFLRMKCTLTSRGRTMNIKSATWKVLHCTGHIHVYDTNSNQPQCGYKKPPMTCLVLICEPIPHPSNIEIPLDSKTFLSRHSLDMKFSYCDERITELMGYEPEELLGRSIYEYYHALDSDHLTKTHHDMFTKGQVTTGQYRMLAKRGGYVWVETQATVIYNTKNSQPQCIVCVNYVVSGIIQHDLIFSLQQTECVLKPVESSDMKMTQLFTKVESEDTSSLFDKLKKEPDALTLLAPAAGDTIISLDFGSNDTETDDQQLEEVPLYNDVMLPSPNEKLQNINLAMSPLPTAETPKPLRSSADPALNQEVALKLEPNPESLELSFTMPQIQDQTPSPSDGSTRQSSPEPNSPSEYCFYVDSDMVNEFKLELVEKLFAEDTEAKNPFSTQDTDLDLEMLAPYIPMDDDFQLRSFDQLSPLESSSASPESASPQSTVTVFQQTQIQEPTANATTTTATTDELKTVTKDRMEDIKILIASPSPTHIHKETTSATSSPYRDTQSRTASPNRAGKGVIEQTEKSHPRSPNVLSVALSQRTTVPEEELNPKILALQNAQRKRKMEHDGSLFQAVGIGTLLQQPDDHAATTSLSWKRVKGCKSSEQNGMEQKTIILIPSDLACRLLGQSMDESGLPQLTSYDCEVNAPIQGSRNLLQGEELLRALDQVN

For assay [7], the target named is Hepatocyte nuclear factor 6 (Homo sapiens) (UniProt Q9UBC0). Nature of the assay: ATG_HNF6_CIS: Attagene CIS-FACTORIAL HepG2 Assay for human Hepatocyte Nuclear Factor 6 (HNF6) (AID 2282952). Particulars: HepG2 Attagene cis-factorial HNF6 reporter transcription; actives raise or lower the signal. A digest of the protocol: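 Twenty-four-hour chemical treatment of reporter-transfected HepG2 cells precedes RNA isolation, DNase-treated reverse transcription and PCR of reporter sequences. Labelled fragments are sized by capillary electrophoresis and fitted bidirectionally versus DMSO.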
Sequence of Hepatocyte nuclear factor 6 (Homo sapiens) (Q9UBC0 whole entry, looked up, the tested form may be a part): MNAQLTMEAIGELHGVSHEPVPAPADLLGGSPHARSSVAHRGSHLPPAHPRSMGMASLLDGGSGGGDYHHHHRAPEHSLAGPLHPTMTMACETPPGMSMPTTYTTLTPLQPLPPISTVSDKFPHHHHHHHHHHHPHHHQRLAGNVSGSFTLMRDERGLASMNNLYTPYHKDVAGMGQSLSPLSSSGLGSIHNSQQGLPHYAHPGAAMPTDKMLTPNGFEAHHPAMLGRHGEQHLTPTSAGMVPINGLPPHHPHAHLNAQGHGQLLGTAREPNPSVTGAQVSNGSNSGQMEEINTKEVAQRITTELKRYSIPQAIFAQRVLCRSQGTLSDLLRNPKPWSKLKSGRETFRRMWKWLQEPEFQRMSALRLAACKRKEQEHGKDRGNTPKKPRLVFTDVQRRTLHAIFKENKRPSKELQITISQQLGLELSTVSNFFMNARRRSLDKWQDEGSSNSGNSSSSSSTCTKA

Assay [8] deals with Heat shock factor protein 1 (Homo sapiens) (UniProt Q00613). In words: ATG_HSE_CIS: Attagene CIS-FACTORIAL HepG2 Assay for human Heat Shock Transcription Factor 1 (HSE) (AID 2282953). The following applies: HepG2 HSE cis-reporter, Attagene RNA transcription; actives raise or lower the signal. A digest of the protocol:
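After a 24 h incubation with test chemical, transfected HepG2 cells were harvested for RNA; reporter transcripts were measured by RT-PCR and capillary electrophoresis. Values reflect gain or loss of signal relative to DMSO.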

Assay [9] can be described thus: ATG_MRE_CIS: Attagene CIS-FACTORIAL HepG2 Assay for human Metal Responsive Element (MRE) (AID 2282954). The following applies: HepG2 MRE cis-reporter transcription, Attagene multiplex; actives raise or lower the signal. A digest of the protocol:
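Cells were transfected with cis-promoter reporter transcription units, then dosed for 24 h. RNA was reverse-transcribed, amplified, fluorescently labelled and resolved by capillary electrophoresis, and activity was fitted in both directions relative to DMSO.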

Assay [10] in a line: ATG_PBREM_CIS: Attagene CIS-FACTORIAL HepG2 Assay for human Phenobarbital-responsive Enhancer Module (PBREM) (AID 2282955). Particulars: HepG2 PBREM cis-reporter, Attagene multiplexed transcription; actives raise or lower the signal. A digest of the protocol:
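Fluorescence of labelled reporter cDNA fragments, resolved by capillary electrophoresis, gives mRNA induction in transfected HepG2 cells treated for 24 h; DMSO serves as negative control and baseline.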

For assay [11], the target named is Paired box protein Pax-6 (Homo sapiens) (UniProt P26367). In words: ATG_Pax6_CIS: Attagene CIS-FACTORIAL HepG2 Assay for human Paired Box 6 (PAX6) (AID 2282956). Particulars: HepG2 CIS-FACTORIAL PAX6 reporter transcription, RNA readout; actives raise or lower the signal. A digest of the protocol:
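Fluorescent RT-PCR products separated by capillary electrophoresis report PAX6-linked promoter mRNA in HepG2 cells 24 h post-dose. Curves fitted bidirectionally, DMSO as negative control.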

Assay [12] can be described thus: ATG_PXRE_CIS: Attagene CIS-FACTORIAL HepG2 Assay for human Pregnane X Receptor Element (PXRE) (AID 2282957). Particulars: HepG2 Attagene CIS-FACTORIAL PXRE reporter, mRNA; actives raise or lower the signal. A digest of the protocol: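 Bidirectional activity, baselined to DMSO, derived from reporter mRNA fluorescence (RT-PCR plus capillary electrophoresis) in HepG2 cells bearing cis-promoter reporter units, 24 h exposure.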

The nature of assay [13]: ATG_PPRE_CIS: Attagene CIS-FACTORIAL HepG2 Assay for human Peroxisome Proliferator-activated Response Element (PPRE) (AID 2282958). The following applies: HepG2 PPRE cis-element reporter, Attagene transcription factor profiling; actives raise or lower the signal. A digest of the protocol:
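Cells are first transfected transiently with the multiplexed reporter library, then dosed for 24 h. Total RNA is reverse-transcribed, amplified, fluorescently end-labeled and HpaI-cut before capillary electrophoresis; activity is fitted bidirectionally against DMSO controls.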

A short description of assay [14]: ATG_Sox_CIS: Attagene CIS-FACTORIAL HepG2 Assay for human SRY-box transcription factor (SOX) (AID 2282960). Particulars: HepG2 Attagene cis-factorial SOX reporter, mRNA; actives raise or lower the signal. A digest of the protocol:
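Transient MRTU transfection of HepG2; 24 h compound incubation; TriZol RNA, oligo(dT) RT, PCR, 6-FAM primer extension, HpaI cut, CE. Bidirectional fit, DMSO = baseline.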

The target of assay [15] is Transcription factor Sp1 (Homo sapiens) (UniProt P08047). Nature of the assay: ATG_Sp1_CIS: Attagene CIS-FACTORIAL HepG2 Assay for human Specificity Protein 1 (Sp1) (AID 2282961). The following applies: HepG2 Sp1 cis-reporter transcription, actives raise or lower the signal. A digest of the protocol: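 Endogenous Sp1 activity was gauged in human liver HepG2 cells bearing transfected reporter units under a cis-regulating promoter. After 24 h dosing, reporter mRNA was quantified by RT-PCR with capillary electrophoresis, and activity fitted bidirectionally versus DMSO.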
Sequence of Transcription factor Sp1 (Homo sapiens) (P08047 whole entry, looked up): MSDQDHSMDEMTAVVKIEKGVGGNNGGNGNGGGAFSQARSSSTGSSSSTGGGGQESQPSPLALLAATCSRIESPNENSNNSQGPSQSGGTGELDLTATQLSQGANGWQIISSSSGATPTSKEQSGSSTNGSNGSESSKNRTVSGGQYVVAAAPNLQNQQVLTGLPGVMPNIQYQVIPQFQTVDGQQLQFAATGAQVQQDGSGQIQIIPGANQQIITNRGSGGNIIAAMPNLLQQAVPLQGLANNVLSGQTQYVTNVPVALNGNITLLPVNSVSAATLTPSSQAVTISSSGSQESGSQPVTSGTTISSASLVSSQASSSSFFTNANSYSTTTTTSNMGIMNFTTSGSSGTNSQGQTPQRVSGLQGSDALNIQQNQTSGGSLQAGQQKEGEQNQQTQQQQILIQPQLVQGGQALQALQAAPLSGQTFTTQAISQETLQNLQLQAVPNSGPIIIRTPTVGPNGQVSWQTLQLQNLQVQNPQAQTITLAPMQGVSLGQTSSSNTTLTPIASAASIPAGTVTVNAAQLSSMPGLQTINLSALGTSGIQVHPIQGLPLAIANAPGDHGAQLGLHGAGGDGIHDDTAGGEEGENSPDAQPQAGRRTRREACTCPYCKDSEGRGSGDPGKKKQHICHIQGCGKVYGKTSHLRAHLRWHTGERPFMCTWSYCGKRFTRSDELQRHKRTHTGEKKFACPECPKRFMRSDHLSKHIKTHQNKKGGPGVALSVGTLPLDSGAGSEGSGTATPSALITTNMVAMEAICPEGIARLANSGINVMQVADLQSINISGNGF

A short description of assay [16]: ATG_SREBP_CIS: Attagene CIS-FACTORIAL HepG2 Assay for human Sterol Regulatory Element Binding (SREBP) (AID 2282962). The following applies: HepG2 Attagene cis-factorial SREBP reporter, mRNA; actives raise or lower the signal. A digest of the protocol:
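Endogenous factor activity is measured in HepG2 through multiplexed reporter units under cis-element control. Following a 24 h incubation, reporter transcripts are reverse-transcribed, PCR-amplified and sized by capillary electrophoresis; activity is fitted in both directions relative to DMSO.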

Assay [17] addresses Signal transducer and activator of transcription 3 (Homo sapiens) (UniProt P40763). Nature of the assay: ATG_STAT3_CIS: Attagene CIS-FACTORIAL HepG2 Assay for human Signal Transducer and Activator of Transcription 3 (STAT3) (AID 2282963). The following applies: HepG2, Attagene cis-factorial STAT3 reporter transcription; actives raise or lower the signal. A digest of the protocol:
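HepG2, MRTU-transfected, 24 h dosing. RNA → RT → PCR → FAM label → HpaI → CE. Bidirectional fit vs DMSO.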

Assay [18] can be described thus: ATG_TA_CIS: Attagene CIS-FACTORIAL HepG2 Assay for human TA Basal Promoter (AID 2282964). The following applies: HepG2 Attagene CIS-factorial TA basal promoter reporter; actives raise or lower the signal. A digest of the protocol:
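Multiplexed mRNA reporter assay, HepG2, 24 h. Reporter cDNA amplified, 6-FAM primer-extended, HpaI-cut, CE-sized; DMSO = negative control and baseline.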

A short description of assay [19]: ATG_TCF_b_cat_CIS: Attagene CIS-FACTORIAL HepG2 Assay for human T-Cell-Factor with beta-catenin (TCF/b-cat) (AID 2282965). Particulars: HepG2 TCF/beta-catenin cis-reporter transcription, actives raise or lower the signal. A digest of the protocol:
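Using capillary electrophoresis as the read-out, labelled reporter cDNA fragments from transiently transfected HepG2 were sized and quantified. Exposure lasted 24 hours; activity in either direction was referenced to DMSO.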

The nature of assay [20]: ATG_RORE_CIS: Attagene CIS-FACTORIAL HepG2 Assay for human RAR-related Orphan Receptor Element (RORE) (AID 2282959). The following applies: HepG2 Attagene cis-factorial RORE reporter, mRNA; actives raise or lower the signal. A digest of the protocol: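 Cells were HepG2 carrying transfected cis-regulated reporter constructs, dosed for 24 hours. Total RNA was reverse-transcribed and reporter cDNA amplified, fluorescently labeled and sized by capillary electrophoresis. Activity was fitted bidirectionally relative to DMSO.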

Where “and” joins values, the source holds several entries; their conditions need not be identical. Equal entries are not always repeated. More than one record can exist for a structure, and the calls need not agree. Calls of active or inactive are those of the source. The calls were made as follows: active = hit-call score of the fitted dose curve at least 0.9, where 1 is the maximum; inactive = score below 0.9.

Sequence of Paired box protein Pax-6 (Homo sapiens) (P26367 whole entry, looked up): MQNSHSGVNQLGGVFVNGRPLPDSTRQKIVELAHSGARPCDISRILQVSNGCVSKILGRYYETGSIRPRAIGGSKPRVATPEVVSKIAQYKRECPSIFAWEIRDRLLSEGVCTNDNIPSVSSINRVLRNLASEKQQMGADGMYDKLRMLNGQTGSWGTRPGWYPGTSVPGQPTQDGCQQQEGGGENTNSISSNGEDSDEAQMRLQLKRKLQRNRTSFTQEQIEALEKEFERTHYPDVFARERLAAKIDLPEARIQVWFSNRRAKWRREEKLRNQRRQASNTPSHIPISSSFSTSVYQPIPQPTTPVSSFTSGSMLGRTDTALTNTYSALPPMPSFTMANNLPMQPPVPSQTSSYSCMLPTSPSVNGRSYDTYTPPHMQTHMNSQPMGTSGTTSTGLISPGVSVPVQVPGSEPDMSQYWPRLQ
Sequence of Signal transducer and activator of transcription 3 (Homo sapiens) (P40763 whole entry, looked up): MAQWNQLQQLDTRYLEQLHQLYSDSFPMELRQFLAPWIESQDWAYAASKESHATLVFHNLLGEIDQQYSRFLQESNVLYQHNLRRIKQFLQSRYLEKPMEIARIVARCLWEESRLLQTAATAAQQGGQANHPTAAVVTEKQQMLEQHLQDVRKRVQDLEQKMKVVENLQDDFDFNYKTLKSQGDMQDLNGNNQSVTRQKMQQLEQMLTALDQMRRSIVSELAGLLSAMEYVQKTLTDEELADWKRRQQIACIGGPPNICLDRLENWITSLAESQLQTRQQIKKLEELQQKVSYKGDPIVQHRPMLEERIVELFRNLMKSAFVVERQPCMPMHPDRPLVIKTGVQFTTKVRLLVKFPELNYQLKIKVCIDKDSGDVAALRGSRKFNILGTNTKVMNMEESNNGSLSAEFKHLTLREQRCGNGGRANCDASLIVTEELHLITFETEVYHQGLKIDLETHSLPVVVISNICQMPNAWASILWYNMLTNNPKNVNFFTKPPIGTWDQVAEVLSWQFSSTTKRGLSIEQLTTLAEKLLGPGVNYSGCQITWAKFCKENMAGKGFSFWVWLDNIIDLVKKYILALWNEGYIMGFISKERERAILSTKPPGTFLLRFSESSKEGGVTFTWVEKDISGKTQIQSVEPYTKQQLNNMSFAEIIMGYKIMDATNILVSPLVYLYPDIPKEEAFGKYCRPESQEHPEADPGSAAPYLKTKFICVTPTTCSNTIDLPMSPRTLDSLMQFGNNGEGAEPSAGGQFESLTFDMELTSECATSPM
Sequence of Bile acid receptor (Homo sapiens) (Q96RI1 whole entry, looked up): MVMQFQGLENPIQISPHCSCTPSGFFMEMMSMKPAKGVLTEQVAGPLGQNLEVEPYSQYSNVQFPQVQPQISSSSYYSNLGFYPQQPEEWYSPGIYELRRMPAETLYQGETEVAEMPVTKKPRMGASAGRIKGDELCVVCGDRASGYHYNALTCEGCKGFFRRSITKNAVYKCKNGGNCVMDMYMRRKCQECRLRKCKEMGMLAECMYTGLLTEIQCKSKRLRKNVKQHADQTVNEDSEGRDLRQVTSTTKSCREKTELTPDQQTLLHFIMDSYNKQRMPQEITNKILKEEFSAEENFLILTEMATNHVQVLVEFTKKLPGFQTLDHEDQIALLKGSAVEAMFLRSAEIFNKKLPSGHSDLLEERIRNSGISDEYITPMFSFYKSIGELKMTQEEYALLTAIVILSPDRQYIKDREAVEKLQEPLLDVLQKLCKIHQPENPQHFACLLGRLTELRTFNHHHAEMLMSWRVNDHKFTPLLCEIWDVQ
Sequence of Heat shock factor protein 1 (Homo sapiens) (Q00613 whole entry, looked up): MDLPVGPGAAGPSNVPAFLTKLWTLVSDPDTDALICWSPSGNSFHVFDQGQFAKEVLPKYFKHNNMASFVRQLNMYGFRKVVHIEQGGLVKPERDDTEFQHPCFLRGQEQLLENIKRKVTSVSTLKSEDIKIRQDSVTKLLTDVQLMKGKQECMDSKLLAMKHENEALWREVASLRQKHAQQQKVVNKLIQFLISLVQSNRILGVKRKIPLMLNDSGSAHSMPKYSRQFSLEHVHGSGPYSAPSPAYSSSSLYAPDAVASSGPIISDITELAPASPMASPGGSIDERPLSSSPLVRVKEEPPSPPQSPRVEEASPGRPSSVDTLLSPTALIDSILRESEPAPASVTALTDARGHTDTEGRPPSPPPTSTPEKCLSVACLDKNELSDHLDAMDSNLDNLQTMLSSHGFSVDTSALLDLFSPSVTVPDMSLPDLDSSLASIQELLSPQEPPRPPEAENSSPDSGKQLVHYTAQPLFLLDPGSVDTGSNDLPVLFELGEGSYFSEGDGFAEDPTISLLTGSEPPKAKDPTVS

As usually defined, the AC50 is the midpoint of the concentration-response curve, whichever way the signal moves. As to `CCCCOC(=O)CC(CC(=O)OCCCC)(OC(C)=O)C(=O)OCCCC`, the outcome in assay [1], in assay [2], in assay [3], in [4], in [5] and in assay [6] was inactive. Also, the result in assay [7], in assay [8], in assay [10], in assay [11], in [13] and in assay [14] was inactive. Moreover, the outcome in [15], in assay [16], in assay [17], in assay [18] and in assay [19] was inactive. For the same compound, the AC50 in [3] is 26.7 µM (active); in [9], 27.2 µM (active) and 20.7 µM (active); in [10], 26.6 µM (active); in [12] it was 1.18 µM (active) and 705 nM (active).
On to `c1ccc(C[n+]2cccc3ccccc32)cc1`, for which the outcome in assay [1], in [2], in assay [3], in assay [4], in assay [5] and in [7] was inactive. For the same compound, the compound was classed as inactive in [8], in assay [9], in [10], in assay [11], in assay [12] and in assay [13]. Further, the compound was classed as inactive in assay [20], in [14], in assay [15], in assay [16] and in [17].
Take `CC1=CC(=O)/C(=C(/C)O)C(=O)O1`: the call in assay [1], in [2], in [3], in assay [4], in [5] and in assay [7] was inactive. The outcome in assay [8], in assay [9], in assay [10], in assay [11], in assay [12] and in assay [13] was inactive. Moreover, the compound was classed as inactive in [20], in assay [14], in [15], in [16], in assay [17] and in assay [18].

Source of the values: PubChem BioAssay (EPA / NIEHS).
